{"source": "paper PMC4336329", "about": "(PLoS ONE, 2015)", "note": "The whole screen tested about 310,000 compounds, of which about 14,000 (4.5%) showed an effect of 50% or more. The effect is printed as a negative number. The entries come from a sample that favours strong results as a whole.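 Also: peak tail current of the secondary pulse compared with the same well before compound.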", "data": [{"biological_target": "human ether-à-go-go-related gene (hERG) potassium channel (human, UniProt Q12809)", "sequence (Q12809 whole entry, looked up)": "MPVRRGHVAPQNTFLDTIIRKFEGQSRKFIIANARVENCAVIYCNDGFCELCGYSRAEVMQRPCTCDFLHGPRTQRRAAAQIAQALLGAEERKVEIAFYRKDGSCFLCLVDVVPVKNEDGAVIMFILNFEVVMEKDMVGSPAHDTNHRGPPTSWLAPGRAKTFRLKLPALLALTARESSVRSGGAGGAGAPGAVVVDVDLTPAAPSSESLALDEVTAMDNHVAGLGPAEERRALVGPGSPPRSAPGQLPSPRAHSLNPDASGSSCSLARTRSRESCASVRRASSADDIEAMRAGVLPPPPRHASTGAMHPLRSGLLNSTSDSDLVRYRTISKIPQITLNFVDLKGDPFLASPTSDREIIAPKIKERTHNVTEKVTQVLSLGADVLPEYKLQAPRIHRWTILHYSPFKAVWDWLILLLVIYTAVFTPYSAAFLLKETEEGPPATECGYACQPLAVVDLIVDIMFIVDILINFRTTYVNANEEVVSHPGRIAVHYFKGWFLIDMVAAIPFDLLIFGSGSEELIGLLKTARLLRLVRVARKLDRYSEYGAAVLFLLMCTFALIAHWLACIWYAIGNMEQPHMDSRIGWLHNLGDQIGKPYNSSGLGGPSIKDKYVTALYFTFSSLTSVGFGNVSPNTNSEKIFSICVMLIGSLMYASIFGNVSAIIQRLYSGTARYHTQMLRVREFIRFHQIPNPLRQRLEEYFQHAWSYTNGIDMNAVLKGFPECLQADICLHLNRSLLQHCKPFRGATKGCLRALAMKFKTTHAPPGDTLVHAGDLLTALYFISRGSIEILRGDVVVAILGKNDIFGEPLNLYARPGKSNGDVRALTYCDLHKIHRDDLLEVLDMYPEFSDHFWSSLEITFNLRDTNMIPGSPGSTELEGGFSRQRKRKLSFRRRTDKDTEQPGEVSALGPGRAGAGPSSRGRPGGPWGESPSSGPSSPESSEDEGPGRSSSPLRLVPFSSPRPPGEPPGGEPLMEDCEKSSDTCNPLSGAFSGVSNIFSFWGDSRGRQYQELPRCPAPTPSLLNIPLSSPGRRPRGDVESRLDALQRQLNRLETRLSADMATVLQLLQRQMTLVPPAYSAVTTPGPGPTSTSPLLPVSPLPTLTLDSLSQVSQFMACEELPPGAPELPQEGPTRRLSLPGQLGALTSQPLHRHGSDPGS", "test": "primary screen, population patch clamp on CHO cells stably expressing hERG; higher = less effect of the substance", "units": {"hERG current change (%, negative = inhibition) at 10uM": "%"}, "values": [{"smiles": "Cc1cc(Cl)c2oc(C(=O)N3CCC(O)(c4ccccc4)CC3)c(C)c2c1", "hERG current change (%, negative = inhibition) at 10uM": 8.87}, {"smiles": "COc1ccc(C(=O)CCc2ccc(OC)c(OC)c2)cc1", "hERG current change (%, negative = inhibition) at 10uM": -10.3}, {"smiles": "COc1ccc(C(CNC(=O)c2cc3ccccc3o2)N2CCCCC2)cc1", "note": "(stereo not shown)", "hERG current change (%, negative = inhibition) at 10uM": -51.6}, {"smiles": "CC(C)CCNC(=O)C1CCN(S(=O)(=O)c2ccc3c(c2)CC(C)N3C(=O)C2CCC2)CC1", "note": "(stereo not shown)", "hERG current change (%, negative = inhibition) at 10uM": -12.7}, {"smiles": "Cl.O=C1[C@H]2CCCC[C@H]2C(=O)N1CCCCN1CCN(c2nsc3ccccc23)CC1", "hERG current change (%, negative = inhibition) at 10uM": -74.3}, {"smiles": "CCCn1ncc(CN2CCC(Cc3cccc(F)c3)(C(=O)OCC)CC2)c1C", "hERG current change (%, negative = inhibition) at 10uM": -59.7}, {"smiles": "COc1cccc(C(=O)NCC2CCN(c3ccc(S(=O)(=O)N4CCOCC4)cc3)CC2)c1", "hERG current change (%, negative = inhibition) at 10uM": -22.9}, {"smiles": "C=CCn1c(O)c(C=NCCCOc2ccc(CC)cc2)c(=O)[nH]c1=S", "hERG current change (%, negative = inhibition) at 10uM": 21.8}, {"smiles": "Cc1[nH]n(-c2ccccc2)c(=O)c1C=NCc1ccncc1", "hERG current change (%, negative = inhibition) at 10uM": -58.1}, {"smiles": "O=C(O)C(Cc1c[nH]c2ccccc12)NS(=O)(=O)c1ccc(Br)cc1", "note": "(stereo not shown)", "hERG current change (%, negative = inhibition) at 10uM": 8.36}, {"smiles": "Cc1cc(-c2ccc(C)c(S(=O)(=O)N3CCN(c4ccccn4)CC3)c2)on1", "hERG current change (%, negative = inhibition) at 10uM": -21.2}, {"smiles": "CC1(C)CC(=O)C2=C(C1)NC(=O)NC2c1ccccc1", "note": "(stereo not shown)", "hERG current change (%, negative = inhibition) at 10uM": 21.7}, {"smiles": "COc1cc(C(C(=O)NC(C)(C)C)N(Cc2ccccc2)C(=O)c2cnccn2)cc(OC)c1OC", "note": "(stereo not shown)", "hERG current change (%, negative = inhibition) at 10uM": 5.8}, {"smiles": "CCN(CC)CC(=O)Nc1cc(N(C)C)nc2ccccc12.O=C(O)C(=O)O", "hERG current change (%, negative = inhibition) at 10uM": -35.3}, {"smiles": "CCOc1ccccc1CNc1nc2nc3c(c(=O)n2[nH]1)CCC3", "hERG current change (%, negative = inhibition) at 10uM": 19.6}, {"smiles": "Cn1c(N)c(C(=O)CCl)c(=O)n(Cc2ccccc2)c1=O", "hERG current change (%, negative = inhibition) at 10uM": 2.2}, {"smiles": "COC(=O)c1ccc(CNC(=O)COC(=O)C2CC3C=CC2C3)cc1", "note": "(stereo not shown)", "hERG current change (%, negative = inhibition) at 10uM": 11.2}, {"smiles": "COc1ccc(Cc2nc(C(=O)Nc3ccc(Cl)cc3)cs2)cc1", "hERG current change (%, negative = inhibition) at 10uM": -42.8}, {"smiles": "O=C(c1cccc(C(F)(F)F)c1)C1CCCN(Cc2cccc(OCCO)c2)C1", "note": "(stereo not shown)", "hERG current change (%, negative = inhibition) at 10uM": -47.4}, {"smiles": "N#Cc1nc(Cc2ccccc2)oc1NCCCn1ccnc1", "hERG current change (%, negative = inhibition) at 10uM": -31.5}, {"smiles": "COCCn1c(C)cc(C(=O)COC(=O)c2cncc(Br)c2)c1C", "hERG current change (%, negative = inhibition) at 10uM": -31.3}, {"smiles": "CCn1cc(C(=O)Nc2ccc(F)c(F)c2)cn1", "hERG current change (%, negative = inhibition) at 10uM": 7.43}, {"smiles": "C=C1C(C(=O)N2CCOCC2)C1C(=O)N1CCOCC1", "note": "(stereo not shown)", "hERG current change (%, negative = inhibition) at 10uM": 5.16}, {"smiles": "CC12CCC(=O)N1C(C(=O)Nc1ccc(Cl)c(S(=O)(=O)N3CCCCC3)c1)CS2", "note": "(stereo not shown)", "hERG current change (%, negative = inhibition) at 10uM": -34.3}, {"smiles": "O=C(/C=C/c1cccc([N+](=O)[O-])c1)NCCc1ccc(F)cc1", "hERG current change (%, negative = inhibition) at 10uM": -21.8}, {"smiles": "CCOC(=O)C1CCN(c2c(N3CCN(Cc4ccccc4)CC3)c(=O)c2=O)CC1", "hERG current change (%, negative = inhibition) at 10uM": -73.4}, {"smiles": "COC(=O)c1sc(N)c(C(=O)OC)c1COC(=O)c1c(C)noc1C", "hERG current change (%, negative = inhibition) at 10uM": -3.57}, {"smiles": "CCOc1ccc(NC(=O)CN2CCN(C(=O)C3CCCO3)CC2)cc1", "note": "(stereo not shown)", "hERG current change (%, negative = inhibition) at 10uM": -32.6}, {"smiles": "O=c1ccc(-c2nc3cc(Cl)ccc3n2Cc2ccccc2)c[nH]1", "hERG current change (%, negative = inhibition) at 10uM": -73.9}, {"smiles": "Cc1cccc(CNC(=O)c2ccc3c(c2)N(C)CCS3)c1", "hERG current change (%, negative = inhibition) at 10uM": -59.4}, {"smiles": "COCCn1c(SCC(=O)N2CCOCC2)nc2ccccc2c1=O", "hERG current change (%, negative = inhibition) at 10uM": -22.3}, {"smiles": "CC(C)CCn1nnnc1CN1CCN(C(=O)c2ccco2)CC1.Cl", "hERG current change (%, negative = inhibition) at 10uM": 16.8}, {"smiles": "c1ccc(Oc2nnc(-c3cccs3)c3ccccc23)cc1", "hERG current change (%, negative = inhibition) at 10uM": -5.87}, {"smiles": "O=c1cc[nH]c2c1ccc1cccnc12", "hERG current change (%, negative = inhibition) at 10uM": 21.5}, {"smiles": "O=C(c1cccs1)N1CCN(c2nc3ccc([N+](=O)[O-])cc3s2)CC1", "hERG current change (%, negative = inhibition) at 10uM": -7.47}, {"smiles": "Cc1ccc(/C=C/C(=O)N2CC(=O)Nc3ccccc32)o1", "hERG current change (%, negative = inhibition) at 10uM": -24.2}, {"smiles": "CC(C)CC12CN3CCN(CC(C3)C1O)C2", "note": "(stereo not shown)", "hERG current change (%, negative = inhibition) at 10uM": -1.15}, {"smiles": "Cc1ccc(OCC(O)CN2CCN(c3ccccn3)CC2)c(C)c1.Cl", "note": "(stereo not shown)", "hERG current change (%, negative = inhibition) at 10uM": -60.5}, {"smiles": "COc1ccc(S(=O)(=O)NCC(c2ccc(C)cc2)N2CCN(C)CC2)cc1", "note": "(stereo not shown)", "hERG current change (%, negative = inhibition) at 10uM": -51.9}, {"smiles": "CCC(C)n1c(=N)c(C#N)cc2c(=O)n3cc(C)ccc3nc21", "note": "(stereo not shown)", "hERG current change (%, negative = inhibition) at 10uM": -70.9}, {"smiles": "COc1ccc2c(c1)CCc1c(C(=O)N3CCCC3)noc1-2", "hERG current change (%, negative = inhibition) at 10uM": -7.79}, {"smiles": "Cc1cc(C)nc(SCc2nnc(SCC(N)=O)o2)n1", "hERG current change (%, negative = inhibition) at 10uM": 15.7}, {"smiles": "O=C(O)c1cc2c(s1)-c1ccccc1OC2", "hERG current change (%, negative = inhibition) at 10uM": 9.73}]}]}
